We go through 18 compounds from the supplement of paper PMC10498489.

Hit rate of the full screen: of about 2,300 compounds, about 330 (14%) showed activity.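 Rule for the calls: active = median modified Z-score above 1.96; inactive = 1.96 or below.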 Only a sample is shown.

The test system of the test is HepG2 Srxn1-GFP reporter cells (+30 nM CDDO-Me). Nature of the test: Srxn1-GFP intensity median modified Z-score relative to plate median; higher = stronger NRF2 / oxidative stress reporter activation, active = hit call of the paper. Conditions: 10 µM; exposure time: 24h. In short, it runs like this:
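Values give the median, over replicates, of the modified Z-score of GFP intensity on each plate. HepG2 Srxn1-GFP BAC reporter cells were co-treated for 24 h with an NRF2 activator at 30 nM and compound at 10 μM (≤0.1% DMSO) in three replicate plates, then analysed per cell for cytoplasmic GFP on confocal images with at least 100 cells. Scaling used 1.4826 × median absolute deviation.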
`O=c1c(Cc2c(O)oc3ccccc3c2=O)c(O)oc2ccccc12` [euspeclibcmpd328]: the “Srxn1-GFP intensity median modified Z-score” value is -0.0638 (inactive).
Under `CCOC(=O)N=c1[nH]c2ccccc2[nH]1` [euspeclibcmpd787] stands -0.0391 (inactive); under `CC(=O)Oc1cccc(O)c1` [euspeclibcmpd584], 0.144 (inactive).
Consider `C=CCCCCCCCCCCCC(O)CC(O)CO` (stereo not drawn) [euspeclibcmpd1371], for which the “Srxn1-GFP intensity median modified Z-score” value is 1.62 (inactive).
The same measure for `O=C(O)c1cc2cc(Cl)ccc2[nH]1` [euspeclibcmpd2020]: 1.97 (active); for `COc1cccc(-c2cc(=O)c3cc(OC)ccc3o2)c1` [euspeclibcmpd1659]: -0.339 (inactive).
Under `O=C(O)Cc1ccccc1Nc1c(Cl)cccc1Cl` [euspeclibcmpd2396] stands 0.438 (inactive); under `COc1ccc([C@@H]2CC(=O)c3c(O)cc(O[C@@H]4O[C@H](CO[C@H]5O[C@@H](C)[C@H](O)[C@@H](O)[C@H]5O)[C@@H](O)[C@H](O)[C@H]4O)cc3O2)cc1O` [euspeclibcmpd1499], -0.332 (inactive).
Regarding `CC[C@H]1OC(=O)C(C)[C@@H](O[C@H]2C[C@@](C)(OC)[C@@H](O)[C@H](C)O2)[C@H](C)[C@@H](O[C@@H]2O[C@H](C)C[C@H](N(C)C)[C@H]2O)[C@](C)(OC)CC(C)C(=O)C(C)[C@@H](O)[C@]1(C)O` (stereo partly drawn) [euspeclibcmpd669], the “Srxn1-GFP intensity median modified Z-score” value is 1.56 (inactive).
`CCOC(=O)c1c(C)cc(O)c(C=O)c1O` [euspeclibcmpd1571]: the “Srxn1-GFP intensity median modified Z-score” value is -0.398 (inactive).
Under `CC1=CC(=O)C2C(C)(C)CCC[C@]2(C)[C@@]1(O)CCc1ccoc1` (stereo partly drawn) [euspeclibcmpd1719] stands 17.2 (active).
Consider `NC(=O)N/N=C/c1ccc([N+](=O)[O-])o1` [euspeclibcmpd210], for which the “Srxn1-GFP intensity median modified Z-score” value is 10.3 (active).
For the compound `CC(=O)O[C@@H]1C[C@@]23C[C@@]24CC[C@H](O[C@@H]2OC[C@@H](O)[C@H](O)[C@H]2O)C(C)(C)C4CCC3[C@]2(C)C[C@@H]3OC4(C[C@@H](C)[C@@H]3[C@@]12C)O[C@H](O)[C@]1(C)O[C@H]41` (stereo partly drawn) [euspeclibcmpd2415], the “Srxn1-GFP intensity median modified Z-score” value was 0.583 (inactive).
For the compound `C=CCCCCCCCCCCCC(O)CC(O)CO` (stereo not drawn) [euspeclibcmpd2211], the “Srxn1-GFP intensity median modified Z-score” value is 2.24 (active).
Take `N[C@@H]1CCCC[C@H]1N` [euspeclibcmpd2386]: the “Srxn1-GFP intensity median modified Z-score” value is 1.79 (inactive).
As for `CN(C)CCC=C1c2ccccc2CCc2ccccc21` [euspeclibcmpd21], the “Srxn1-GFP intensity median modified Z-score” value was 0.287 (inactive).
Regarding `C[C@@H]1CC2C3CC(F)=C4CC(=O)C=C[C@]4(C)[C@@]3(F)[C@@H](O)C[C@]2(C)[C@@]1(O)C(=O)COC(=O)C(C)(C)C` (stereo partly drawn) [euspeclibcmpd128], the “Srxn1-GFP intensity median modified Z-score” value was -0.646 (inactive).
With `O=C(C=Cc1ccc(O)c(O)c1)O[C@@H]1C[C@](O)(C(=O)O)C[C@@H](O)[C@H]1O` [euspeclibcmpd1682], the “Srxn1-GFP intensity median modified Z-score” value was 1.16 (inactive).
